PubChem BioAssay AID1159580 (chemical genetic matrix, 2015)
Hit rate of the full screen: of about 5,500 compounds, about 2,000 (36%) were called active. Not shown: some 18% with an inconclusive outcome. No stated cut-off is given here; in the data, active means normalized growth mostly below about 0.91 (no sharp cut-off); inconclusive means no clear call, values can overlap the other calls; inactive means mostly above about 0.92. Some of the results follow.

Experiment: chemical genetic growth profiling, strain panel (AID 1159580);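 further: tested at 20 µM; growth read once vehicle control cultures reached saturation at 30 °C; 1 = growth at the plate median or of vehicle wells; lower values mean less growth of the strain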
Details: S. cerevisiae deletion strains, growth OD
[1] = locus YAL040C, strain CLN3, active compounds read low
[2] = locus YCL061C, strain MRC1 (second series), active compounds read low
[3] = locus YDR150W, strain NUM1, active compounds read low
[4] = locus YDR363W, strain ESC2, active compounds read low
[5] = locus YER002W, strain NOP16, active compounds read low
[6] = locus YGR078C, strain PAC10, active compounds read low
[7] = locus YGR229C, strain SMI1, active compounds read low
[8] = locus YJR075W, strain HOC1, active compounds read low
[9] = locus YNL175C, strain NOP13, active compounds read low
[10] = locus YNL197C, strain WHI3, active compounds read low
[11] = locus YNL224C, strain SQS1, active compounds read low
[12] = locus YOR083W, strain WHI5 (second series), active compounds read low
[13] = locus YPL241C, strain CIN2, active compounds read low
[14] = locus YNL153C, strain GIM3, active compounds read low

Measured: normalized growth

Clc1ccc(N2CCN(Cc3c[nH]c4ncccc34)CC2)cc1
active: [7] 0.748
inactive: [1] 1.08 | [2] 0.969 | [3] 0.965 | [4] 0.907 | [5] 0.968 | [6] 0.975 | [8] 0.929 | [9] 0.969 | [10] 0.974 | [11] 0.987 | [12] 0.925 | locus YPL055C, strain LGE1, active compounds read low 0.92 | [13] 0.992

Ic1ccc(N2CCN(Cc3c[nH]c4ncccc34)CC2)cc1
active: [2] 0.919 | [3] 0.914 | [6] 0.851 | [12] 0.809
inactive: [1] 1 | [4] 0.956 | [5] 1.06 | locus YMR307W, strain GAS1, active compounds read low 1.01 | [9] 1.01 | [10] 1.01 | [11] 1.06

OC1(c2ccc(Cl)cc2)CCN(Cc2c[nH]c3ccccc23)CC1
inactive: locus YAL013W, strain DEP1, active compounds read low 1.01 | [1] 1 | [2] 0.999 | [4] 0.974 | [5] 1.03 | [6] 1.02 | [7] 0.979 | [8] 1.01 | [14] 1 | [9] 1.02 | [10] 1.02 | [11] 1.03 | locus YNL322C, strain KRE1, active compounds read low 0.993 | [12] 1.01

COCc1nc2c([nH]1)c(=O)n(C)c(=O)n2CC(C)C
inactive: [1] 0.991 | [2] 1 | [3] 1 | [4] 0.997 | [5] 1.02 | [6] 1.01 | [7] 0.993 | [8] 0.994 | [14] 1.01 | [9] 0.999 | [10] 1.01 | [11] 1 | [12] 1.01 | [13] 1.01

O=c1c(Sc2ccc(Cl)cc2)c(Sc2ccc(Cl)cc2)c1=O
active: locus YDL214C, strain PRR2, active compounds read low 0.104 | locus YDR477W, strain SNF1, active compounds read low 0.136 | locus YER123W, strain YCK3, active compounds read low 0.0987 | locus YER133W, strain GLC7, active compounds read low 0.108 | locus YFR019W, strain FAB1, active compounds read low 0.091 | locus YGR040W, strain KSS1, active compounds read low 0.158 | locus YGR052W, strain FMP48, active compounds read low 0.135 | locus YGR092W, strain DBF2, active compounds read low 0.386 | locus YHR030C, strain SLT2, active compounds read low 0.128 | locus YHR079C, strain IRE1, active compounds read low 0.113 | locus YHR082C, strain KSP1, active compounds read low 0.128 | locus YHR205W, strain SCH9, active compounds read low 0.121 | locus YJL095W, strain BCK1, active compounds read low 0.128 | locus YJL157C, strain FAR1, active compounds read low 0.0972 | locus YJR066W, strain TOR1 (second series), active compounds read low 0.0937 | locus YJR066W, strain TOR1, active compounds read low 0.124 | locus YKL048C, strain ELM1, active compounds read low 0.6 | locus YKL067W, strain YNK1, active compounds read low 0.115 | locus YKL101W, strain HSL1, active compounds read low 0.39 | locus YKL203C, strain TOR2, active compounds read low 0.432 | locus YLR113W, strain HOG1, active compounds read low 0.175 | locus YLR133W, strain CKI1, active compounds read low 0.147 | locus YLR403W, strain SFP1, active compounds read low 0.154 | locus YML070W, strain DAK1, active compounds read low 0.0995 | locus YMR205C, strain PFK2 (second series), active compounds read low 0.241 | locus YNL006W, strain LST8, active compounds read low 0.45 | locus YNL020C, strain ARK1, active compounds read low 0.196 | locus YNL183C, strain NPR1, active compounds read low 0.114 | locus YNL307C, strain MCK1 (second series), active compounds read low 0.261 | locus YOL136C, strain PFK27, active compounds read low 0.0906 | locus YOR061W, strain CKA2, active compounds read low 0.266 | locus YOR119C, strain RIO1, active compounds read low 0.485 | locus YOR231W, strain MKK1, active compounds read low 0.142 | locus YPL031C, strain PHO85, active compounds read low 0.103 | locus YPL153C, strain RAD53, active compounds read low 0.104 | locus YPL204W, strain HRR25, active compounds read low 0.109 | locus YPL256C, strain CLN2, active compounds read low 0.154
inactive: locus YBL105C, strain PKC1, active compounds read low 0.984 | locus YBR135W, strain CKS1, active compounds read low 0.961 | locus YBR136W, strain MEC1, active compounds read low 0.978 | locus YBR160W, strain CDC28, active compounds read low 0.973 | locus YDL017W, strain CDC7, active compounds read low 0.985 | locus YDL028C, strain MPS1, active compounds read low 0.973 | locus YDL108W, strain KIN28, active compounds read low 0.967 | locus YDR052C, strain DBF4, active compounds read low 0.977 | locus YDR226W, strain ADK1, active compounds read low 0.971 | locus YFR003C, strain YPI1, active compounds read low 0.979 | locus YFR028C, strain CDC14, active compounds read low 0.968 | locus YIL147C, strain SLN1, active compounds read low 0.971 | locus YJL128C, strain PBS2, active compounds read low 0.971 | locus YJR016C, strain ILV3, active compounds read low 0.974 | locus YNL207W, strain RIO2, active compounds read low 0.973 | locus YPL209C, strain IPL1, active compounds read low 0.985 | locus YPR106W, strain ISR1, active compounds read low 0.978 | locus YPR111W, strain DBF20, active compounds read low 0.962 | strain NNK1, active compounds read low 0.98
